# Measurements published in the supplement of paper PMC6897291.
# Structures can show the parent of a compound that is named as a salt.
# Key:
# RIVA [1] = test: growth inhibition by drug plus 177Lu-lilotomab satetraxetan (1 - RLU/untreated control) (fraction); higher = stronger inhibition; conditions: 177Lu-lilotomab satetraxetan 0.5 ug/ml
# Summary of the method: (§1)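 Growth inhibition was calculated from RealTime-Glo RLU against untreated no-drug wells. Values equal 1 − RLU/mean of 48 untreated no-drug wells per plate, read daily from day 3 after 1 h at 37°C. RIVA and U-2932 cells, with or without 18 h pretreatment by a radiolabelled anti-CD37 antibody conjugate (~600 MBq/mg; 0.5 µg/ml RIVA, 1 µg/ml U-2932), were washed and plated at 3,000 cells/well on compound-printed plates at 10/100 nM (RIVA) or 10/1,000 nM (U-2932).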
# U-2932 [2] = test: growth inhibition by drug alone (1 - RLU/untreated control) (fraction); higher = stronger inhibition; conditions: 177Lu-lilotomab satetraxetan 0 ug/ml
# Summary of the method: as §1
# RIVA [3] = test: as above; conditions: 177Lu-lilotomab satetraxetan 0 ug/ml
# Summary of the method: as §1
# U-2932 [4] = test: growth inhibition by drug plus 177Lu-lilotomab satetraxetan (1 - RLU/untreated control) (fraction); higher = stronger inhibition; conditions: 177Lu-lilotomab satetraxetan 1 ug/ml
# Summary of the method: as §1
Structure (SMILES),"growth inhibition by drug plus 177Lu-lilotomab satetraxetan (RIVA [1]; 100 nM, time (day): 5)","growth inhibition by drug plus 177Lu-lilotomab satetraxetan (RIVA [1]; 100 nM, time (day): 6)","growth inhibition by drug alone (U-2932 [2]; 10 nM, time (day): 3)","growth inhibition by drug alone (U-2932 [2]; 10 nM, time (day): 4)","growth inhibition by drug alone (U-2932 [2]; 10 nM, time (day): 5)","growth inhibition by drug alone (U-2932 [2]; 10 nM, time (day): 6)","growth inhibition by drug alone (U-2932 [2]; 1000 nM, time (day): 3)","growth inhibition by drug alone (U-2932 [2]; 1000 nM, time (day): 4)","growth inhibition by drug alone (U-2932 [2]; 1000 nM, time (day): 5)","growth inhibition by drug alone (U-2932 [2]; 1000 nM, time (day): 6)","growth inhibition by drug alone (RIVA [3]; 10 nM, time (day): 3)","growth inhibition by drug alone (RIVA [3]; 10 nM, time (day): 4)","growth inhibition by drug alone (RIVA [3]; 10 nM, time (day): 5)","growth inhibition by drug alone (RIVA [3]; 10 nM, time (day): 6)","growth inhibition by drug alone (RIVA [3]; 100 nM, time (day): 3)","growth inhibition by drug alone (RIVA [3]; 100 nM, time (day): 4)","growth inhibition by drug alone (RIVA [3]; 100 nM, time (day): 5)","growth inhibition by drug alone (RIVA [3]; 100 nM, time (day): 6)","growth inhibition by drug plus 177Lu-lilotomab satetraxetan (U-2932 [4]; 10 nM, time (day): 3)","growth inhibition by drug plus 177Lu-lilotomab satetraxetan (U-2932 [4]; 10 nM, time (day): 4)","growth inhibition by drug plus 177Lu-lilotomab satetraxetan (U-2932 [4]; 10 nM, time (day): 5)","growth inhibition by drug plus 177Lu-lilotomab satetraxetan (U-2932 [4]; 10 nM, time (day): 6)","growth inhibition by drug plus 177Lu-lilotomab satetraxetan (U-2932 [4]; 1000 nM, time (day): 3)","growth inhibition by drug plus 177Lu-lilotomab satetraxetan (U-2932 [4]; 1000 nM, time (day): 4)","growth inhibition by drug plus 177Lu-lilotomab satetraxetan (U-2932 [4]; 1000 nM, time (day): 5)","growth inhibition by drug plus 177Lu-lilotomab satetraxetan (U-2932 [4]; 1000 nM, time (day): 6)","growth inhibition by drug plus 177Lu-lilotomab satetraxetan (RIVA [1]; 10 nM, time (day): 3)","growth inhibition by drug plus 177Lu-lilotomab satetraxetan (RIVA [1]; 10 nM, time (day): 4)","growth inhibition by drug plus 177Lu-lilotomab satetraxetan (RIVA [1]; 10 nM, time (day): 5)","growth inhibition by drug plus 177Lu-lilotomab satetraxetan (RIVA [1]; 10 nM, time (day): 6)","growth inhibition by drug plus 177Lu-lilotomab satetraxetan (RIVA [1]; 100 nM, time (day): 3)","growth inhibition by drug plus 177Lu-lilotomab satetraxetan (RIVA [1]; 100 nM, time (day): 4)"
O=C1c2c(O)ccc(O)c2C(=O)c2c(NCCNCCO)ccc(NCCNCCO)c21 [Mitoxantrone Hydrochloride],0.947,0.962,,,,,,,,,,,,,,,,,,,,,,,,,,,,,,
Cn1cnc2c(F)c(Nc3ccc(Br)cc3Cl)c(C(=O)NOCCO)cc21 [AZD6244 (Selumetinib)],0.316,0.307,0.124,0.0689,-0.0711,0.0468,0.116,0.112,-0.011,0.127,0.0177,-0.0269,-0.137,-0.558,-0.313,-0.239,-0.319,-0.531,-0.00544,0.0596,0.0509,0.056,0.15,0.192,0.203,0.285,0.452,0.491,0.497,0.504,0.277,0.359
CS(=O)(=O)c1cccc(CNc2nc(Nc3ccc4c(c3)CCC(=O)N4)ncc2C(F)(F)F)c1,0.352,0.383,0.0502,0.00856,-0.0018,0.0705,-0.0504,-0.0365,-0.0145,0.085,-0.0802,-0.0828,-0.0817,-0.0957,-0.0969,-0.126,-0.181,-0.218,-0.0177,0.0519,0.101,0.199,0.0169,0.0857,0.144,0.314,0.467,0.549,0.572,0.567,0.206,0.328
C=CC(=O)N1CCC[C@@H](n2nc(-c3ccc(Oc4ccccc4)cc3)c3c(N)ncnc32)C1,0.919,0.934,0.341,0.519,0.583,0.634,0.502,0.623,0.729,0.832,0.676,0.716,0.705,0.642,0.897,0.908,0.915,0.923,0.46,0.56,0.568,0.6,0.639,0.723,0.791,0.845,0.764,0.828,0.848,0.853,0.872,0.9
